Compound activity: PubChem BioAssay, several laboratories
EphB4 ephrin blk – blocks human EphB4 binding to ephrin-B2 | inhibition, % at 7 µM | EphB4 LBD / TNYL-RAW-Alexa532 peptide, fluorescence polarization | 0.15% of 97,000 active;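 active = inhibition above the screen-wide mean inhibition plus 3 SD, cut at about 15% in these data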;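 also: 0% = DMSO wells and 100% = excess unlabeled TNYL-RAW peptide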
ERa SRC1 pot – enhances coactivator binding to human estrogen receptor alpha; AID 639; coactivator binding (% of control), % at 25.6 µM; TR-FRET ERalpha-LBD/SRC-Cy5 coactivator binding, 2 h; 100 = basal binding, no effect; P03372; 1.3% of 86,000 active; in the data active = activity above about 200%;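 also: binding measured in presence of low estradiol as agonist stimulus; 0% = peptide alone without receptor and 100% = receptor with peptide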
Target sequence (P03372 whole entry, looked up, the tested form may be a part): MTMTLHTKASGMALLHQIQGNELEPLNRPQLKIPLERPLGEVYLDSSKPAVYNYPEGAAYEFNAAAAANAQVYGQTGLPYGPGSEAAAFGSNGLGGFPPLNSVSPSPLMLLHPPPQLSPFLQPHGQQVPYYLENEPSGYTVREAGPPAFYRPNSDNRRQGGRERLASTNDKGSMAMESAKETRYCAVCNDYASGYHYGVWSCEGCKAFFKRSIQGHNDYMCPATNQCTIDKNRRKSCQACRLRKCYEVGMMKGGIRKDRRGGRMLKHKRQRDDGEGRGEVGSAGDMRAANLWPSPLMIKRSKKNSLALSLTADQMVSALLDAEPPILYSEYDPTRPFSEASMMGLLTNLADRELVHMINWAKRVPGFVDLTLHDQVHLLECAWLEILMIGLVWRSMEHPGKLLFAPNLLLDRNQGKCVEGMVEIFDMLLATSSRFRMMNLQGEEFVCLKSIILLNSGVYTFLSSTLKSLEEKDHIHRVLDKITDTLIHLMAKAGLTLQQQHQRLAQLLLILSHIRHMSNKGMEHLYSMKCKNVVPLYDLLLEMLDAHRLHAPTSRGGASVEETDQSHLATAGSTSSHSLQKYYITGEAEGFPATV
ERa coact inh – blocks coactivator binding to human estrogen receptor alpha | P03372 | TR-FRET ER-alpha LBD / SRC-1 peptide, estradiol-bound | inhibition, % at 25.6 µM | 1.7% of 86,000 active; in the data active = inhibition above about 50%;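 also: 0% = receptor plus peptide control and 100% = peptide only without receptor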
ERb SRC1 inh – ER-beta (human) coactivator binding inhibition; Q92731; TR-FRET ER-beta LBD / SRC1-Cy5 peptide binding; receptor agonist-loaded with 1 µM estradiol; inhibition, % at 25.6 µM; 1.3% of 86,000 active;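 active = compounds whose percent inhibition of the receptor-coactivator binding signal exceeds about 50% in the single-dose screen, limit read from the data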;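 also: 0% = receptor plus peptide wells without compound and 100% = peptide-only wells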
An asterisk follows results filed as active; x = no result given; + = active, no number; [ ] = another dose, or the depositor's remark. Most compounds without a hit are left out; they make up all but 2.8% or so of the library.

SMILES | EphB4 ephrin blk | ERa SRC1 pot | ERa coact inh | ERb SRC1 inh
CCOc1ccc2cc(C#N)c(SCC(=O)NC(C)CC)nc2c1 (stereo not given) | -6.8 | 337.1*[fluorescence artefact?] | 40.7 | 45.4
COc1ccc(NC(=O)c2cc(CN3C(=O)c4ccccc4C3=O)ccc2OC)cn1 | 4.5 | 96.0 | 82.6*[fluorescence artefact?] | 47.2
COc1ccc2cc(C#N)c(SCC(=O)NNC(=O)Cc3ccccc3)nc2c1 | -1.6 | x | x | x
Cc1ccc(N2CSC3=C(C#N)C(c4cccs4)CC(=O)N3C2)cc1 (stereo not given) | 4.7 | 93.4 | -10.0 | 0.7
Cc1cc(NC(=O)CSc2nnc3c(C)cc4cc5c(cc4n23)OCO5)no1 | x | 170.7 | 51.8*[fluorescence artefact?] | 25.7
O=C(Nc1ccc2oc(-c3cccnc3)nc2c1)c1ccc(Br)o1 | -0.5 | 206.3*[fluorescence artefact?] | 69.0*[fluorescence artefact?] | 37.9
CC(C)OC(=O)CSc1nnc(SCc2cccc3ccccc23)s1 | 7.6 | 95.6 | -9.8 | -10.8
O=C(Nc1cc(C(F)(F)F)ccc1N1CCCCC1)c1ccco1 | 8.8 | 693.0*[fluorescence artefact?] | -9.1 | 2.3
CCCCC(=O)Nc1ccc(C(=O)NN2C(=O)c3ccccc3C2=O)cc1 | -4.3 | x | x | x
CC(=O)OC1CC(C)(C)N(OC(=O)c2ccc(N)cc2)C(C)(C)C1 | -1.8 | 54.5 | 61.4* | 20.4
Cc1cc(C)nc(-n2nc(C)cc2NC(=O)c2cccc(S(=O)(=O)N3CCCCC3)c2)n1 | -2.0 | x | x | x
CCOC(=O)c1c(C)c(C(=O)NCc2ccccn2)c(C)n1CC | x | 124.2 | 0.7 | -10.3
CN1CCc2c(sc3c2C(=O)NC(c2ccccn2)N3)C1 (stereo not given) | 1.6 | 108.0 | 8.9 | 23.4
CCOC(=O)CNC(=O)CSc1ncnc2c1cnn2-c1ccc(Cl)cc1 | -12.3 | 205.8* | -16.6 | -7.6
N#Cc1c(-c2ccccc2)cc(-c2ccco2)c(C#N)c1N | -6.2 | 98.3 | 80.3* | 56.5*
COc1ccc(NC(C)=O)cc1NC(=O)CSc1nnc(-c2ccc(F)cc2)n1N | 1.8 | 126.3 | 6.6 | 2.2
CCc1nc(SCC(=O)Nc2nccs2)c2oc3ccccc3c2n1 | x | 138.0 | 56.2*[fluorescence artefact?] | 42.4
Cc1ccc(-c2n[nH]c(=S)n2/N=C/C=C\c2ccccc2[N+](=O)[O-])cc1 | 2.5 | 270.3*[fluorescence artefact?] | 52.0* | 49.1
Cc1ccnc(NS(=O)(=O)c2ccc(NC(=O)c3ccc(C)o3)cc2)n1 | -1.1 | 106.0 | 6.7 | -6.0
COc1ccc(-n2c(SCC(=O)Nc3nccs3)nc3c(c2=O)SC(C)C3)cc1 (stereo not given) | x | 110.6 | -2.5 | -14.9
Cc1cccc2cc(C#N)c(SCC(=O)N3CCC(C)CC3)nc12 | 2.8 | 216.9*[fluorescence artefact?] | 13.8 | 24.1
Clc1ccc(-c2nnc3sc(-c4ccc(Br)o4)nn23)c(Cl)c1 | -3.6 | x | x | x
CN1CCc2c(sc3c2C(=O)NC(/C=C/c2ccco2)N3)C1 (stereo not given) | -5.2 | 42.6 | 27.6 | 54.1*[fluorescence artefact?]
Cc1ccc(NS(=O)(=O)c2cccc(C(=O)OCC(=O)NCc3ccco3)c2)cc1 | x | 92.5 | 53.1* | 45.0
CCOc1ccc(N=C2NC(=O)S/C2=C\c2ccc(OC)cc2)cc1 | 6.5 | 194.1 | 67.2* | 50.5*
SMILES | EphB4 ephrin blk | ERa SRC1 pot | ERa coact inh | ERb SRC1 inh
O=C(COC(=O)CCc1ccccc1)Nc1ncc(Cl)cc1Cl | 5.0 | x | x | x
CCc1nc(SCC(=O)Nc2ccc3c(c2)OCCO3)c2oc3ccccc3c2n1 | -12.2 | 232.6*[fluorescence artefact?] | 64.2*[fluorescence artefact?] | 56.8*[fluorescence artefact?]
Cc1cc(C)c(NC(=O)c2cc3c(nc4sccn43)s2)c(C)c1 | -0.5 | 34.1 | 86.3*[fluorescence artefact?] | 55.0*[fluorescence artefact?]
Cc1cc(C)c2nc(SCC(=O)N3CCCCC3)c(C#N)cc2c1 | -0.3 | 181.3 | -5.8 | 17.1
COc1ccc(OC)c(NC(=O)C2CCCN(S(=O)(=O)c3c(C)noc3C)C2)c1 (stereo not given) | 11.8 | 48.9 | 35.1 | 33.6
O=C1C2C(c3ccccc3)C=CC(c3ccccc3)C2C(=O)N1C1CCCCC1 (stereo not given) | -10.8 | 84.2 | -0.1 | -13.6
O=C(O)C1C2C=CC(O2)C1C(=O)NCc1ccccc1Br (stereo not given) | 0.1 | 93.2 | -1.5 | -31.4
Cc1cccc2cc(C#N)c(SCC(=O)Nc3ccccc3N3CCOCC3)nc12 | -6.1 | 295.1*[fluorescence artefact?] | 19.6 | 12.7
O=S(=O)(NCc1csc(-c2cccnc2)n1)c1ccc(Cl)s1 | 4.1 | 40.5 | 65.0* | 53.5*
Cc1cc(C#N)c(C)n1-c1cc(S(=O)(=O)N2CCOCC2)ccc1N1CCCC1 | 1.1 | 76.5 | 6.2 | -5.6
Cc1ccc(-n2nc3ccc(NC(=O)c4ccc5c(c4)OCO5)cc3n2)cc1 | 2.6 | 59.8 | 87.6*[fluorescence artefact?] | 66.2*[fluorescence artefact?]
COc1ccc(C(=O)CC(Nc2ccc([N+](=O)[O-])cc2)c2ccc(Cl)cc2)cc1 (stereo not given) | -6.2 | x | x | x
CSc1nnc2c3ccccc3n(Cc3ccccc3)c2n1 | -7.0 | 128.5 | 9.5 | 3.5
COc1ccccc1CN1C(=O)c2ccncc2C1=O | -1.2 | 98.4 | -19.4 | 71.2*[fluorescence artefact?]
O=C(Nc1cc(C(F)(F)F)ccc1N1CCOCC1)C1Cc2ccccc2CN1C(=O)c1ccco1 (stereo not given) | 3.7 | 13.8 | 91.4*[fluorescence artefact?] | 55.0*
CCN(CC)S(=O)(=O)c1ccc(C(=O)NCc2ccc(C)cc2)cc1 | -2.3 | 104.6 | -8.1 | 61.5*
O=c1c2c3nc4ccccc4nc3n(/N=C/c3ccco3)c2ncn1CCC1=CCCCC1 | x | 85.0 | 66.1*[fluorescence artefact?] | 40.1
N#C/C(=C\c1c(N2CCC(C(N)=O)CC2)nc2ccccn2c1=O)S(=O)(=O)c1ccccc1 | -6.0 | 94.3 | 23.1 | 53.1*
COC(=O)c1ccc2c(c1)NC(=O)C1CCCN21 (stereo not given) | x | 35.3 | 80.6*[fluorescence artefact?] | 21.8
O=C(CSc1cccc(C(F)(F)F)c1)NC(=O)NCc1ccco1 | x | 76.4 | 53.5* | 28.6
Cc1ccc2c(C)nc(NC3=NCN(CCc4ccccc4)CN3)nc2c1 | x | 98.1 | 0.8 | -8.8
CC(=O)c1ccc(N2CCN(C(=O)c3ccc(Br)cc3)CC2)c(F)c1 | 20.6* | 122.6 | -4.7 | -5.1
O=C(CSc1nnc(COc2ccc(Cl)cc2)o1)N1CCN(c2ccccc2)CC1 | x | 117.7 | 2.4 | -2.2
O=C(NC1CCCC1)c1noc2c1CCCCC2 | 9.5 | 94.3 | -4.1 | -2.6
COc1cccc(C(=O)NC2CC3CCCC(C2)N3CC(=O)Nc2ccccc2)c1 (stereo not given) | 5.7 | 8.3 | 97.5*[fluorescence artefact?] | 99.2*[fluorescence artefact?]
SMILES | EphB4 ephrin blk | ERa SRC1 pot | ERa coact inh | ERb SRC1 inh
O=C(O)c1ccc2c(c1)OCCO2 | 3.2 | 109.9 | 77.1*[fluorescence artefact?] | 2.8
CCOc1cccc2cc(-c3nnc(NCc4ccco4)s3)c(=O)oc12 | 3.7 | 74.8 | 53.1* | 48.6
Cc1ccc(NS(=O)(=O)c2ccc(OCC(=O)NCc3ccco3)cc2)cc1 | 0.7 | 97.3 | -12.0 | -7.0
O=C(Cc1cccs1)Nc1ccc(S(=O)(=O)Nc2ncccn2)cc1 | -6.1 | 21.6 | 88.1*[fluorescence artefact?] | 84.0*
Cc1ccc(CNC(=O)c2cn(C3CCCCC3)c(=O)c3c2c2ccccc2n3C)o1 | 4.9 | 74.0 | -0.3 | 13.5
Cc1ccc(S(=O)(=O)c2c(COC(=O)c3ccc(Cl)cc3)c(-c3ccccc3)nn2C)cc1 | -2.7 | 113.0 | 3.9 | -0.3
Cc1cc2cc(C)c3nnc(SCC(=O)NCc4ccco4)n3c2cc1C | -8.4 | 80.7 | -0.5 | 15.7
COc1ccc(-n2c(=O)c3c4c(sc3n3c(C)nnc23)CC(C)CC4)cc1 (stereo not given) | 0.6 | 85.5 | 10.2 | 2.8
CC(=O)c1ccc(N2CCN(C(=O)c3ccco3)CC2)c(F)c1 | 2.0 | 108.1 | -11.7 | -1.5
CNc1nnc(-c2cc3cc(Cl)ccc3oc2=O)s1 | 4.3 | 183.2 | 66.1* | 48.6
